In the library only some 3.5% were active in any assay of this set; here they are far more common.
MITF primary – MITF inhibitors, primary screen, biochemical, AlphaScreen, human. AlphaScreen MITF homodimerization, bead proximity signal. inhibition, % at 2.6 µM. 650,000 tested, 0.91% active; in the data active = inhibition above about 50%
GPR151 ag – activators of human GPR151, primary screen, cell-based, PathHunter beta-arrestin, luminescence; G-protein coupled receptor 151 (Homo sapiens), Q8TDV0; PathHunter beta-arrestin GPR151 cells; activation, % at 11.2 µM; 650,000 tested, 1% active; AID 1508602, 2020; in the data active = activation above about 4.9%
FBW7 activator – FBW7 E3 ligase activators, primary screen, biochemical, AlphaScreen, human. F-box/WD repeat-containing protein 7 (Homo sapiens), Q969H0. normalized activity (activation), % at 26.1 µM. 650,000 tested, 0.13% active. AlphaScreen FBW7–phospho-cyclin E peptide binding, activator screen; in the data active = normalized activity above about 1.9%;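 also: purified mutant Fbw7 with reduced substrate affinity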
Target sequence (Q969H0 whole entry, looked up): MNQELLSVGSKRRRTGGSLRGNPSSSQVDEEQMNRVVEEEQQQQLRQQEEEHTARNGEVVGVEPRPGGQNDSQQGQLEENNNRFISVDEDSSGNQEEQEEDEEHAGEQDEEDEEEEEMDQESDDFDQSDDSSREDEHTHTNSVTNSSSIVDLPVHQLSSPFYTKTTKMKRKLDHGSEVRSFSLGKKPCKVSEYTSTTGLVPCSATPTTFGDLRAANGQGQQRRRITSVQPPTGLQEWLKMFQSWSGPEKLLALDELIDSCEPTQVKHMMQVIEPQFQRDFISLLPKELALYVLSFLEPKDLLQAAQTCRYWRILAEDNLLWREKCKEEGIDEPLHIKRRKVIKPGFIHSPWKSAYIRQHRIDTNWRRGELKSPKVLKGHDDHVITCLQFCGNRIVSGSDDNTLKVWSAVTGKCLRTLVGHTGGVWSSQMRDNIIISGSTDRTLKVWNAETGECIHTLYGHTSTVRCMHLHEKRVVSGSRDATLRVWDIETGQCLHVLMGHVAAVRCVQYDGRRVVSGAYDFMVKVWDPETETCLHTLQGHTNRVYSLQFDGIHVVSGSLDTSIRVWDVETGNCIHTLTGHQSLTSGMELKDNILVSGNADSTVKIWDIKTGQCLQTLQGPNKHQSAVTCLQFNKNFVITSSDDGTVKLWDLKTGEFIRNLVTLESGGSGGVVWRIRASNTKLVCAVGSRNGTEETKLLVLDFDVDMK
TEAD-YAP block – TEAD-YAP interaction inhibition, primary screen, TEAD-YAP interaction inhibitor project, luminescence, HEK-TIYL cells. TEAD-Gal4/YAP UAS-luciferase luminescence. inhibition, % at 9.12 µM. 640,000 tested, 1.4% active; in the data active = inhibition above about 32%
GPR151 confirm – GPR151 activators, triplicate retest, confirmation, cell-based, PathHunter beta-arrestin, luminescence; shares compounds with GPR151 ag; GPR151 PathHunter beta-arrestin cells, 90 min; % of EA-reagent control over plate median; activation, % at 11.2 µM; 6,700 tested, under 10 active; AID 1508609, 2020;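 active = mean percent activation across replicates above the confirmation screen cutoff of 4.91%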
GPR119 ag – GPR119 activators in beta-arrestin cells, counter-screen for GPR151 activator project, cell-based, PathHunter beta-arrestin, luminescence, triplicate; shares compounds with GPR151 ag; 90 min; 0 = compound-well median, 100 = enzyme-acceptor control; activation, % at 11.2 µM; 6,700 tested, 0.3% active;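 active = mean percent activation in the counterscreen above 29.09%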;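 also: counterscreen on off-target GPR119 to flag nonselective hits from the GPR151 activator screen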
Large screens that a line does not name were inactive (follow-up assays come after a bar, where shown); ! = repeats disagree.

CC(=O)NC1C(Oc2cc(C)ccc2C)OC(CO)C(O)C1O (stereo not drawn)	GPR151 ag 5.8 | GPR151 confirm inactive | GPR119 ag inactive
O=C(COC(=O)c1cc(O)c(O)c(O)c1)NC1CCCc2ccccc21 (stereo not drawn)	none
Cc1cc(C=C2C(=O)NC(=S)NC2=O)c(C)n1-c1ccc([N+](=O)[O-])cc1	GPR151 ag 6.1 | GPR151 confirm inactive | GPR119 ag inactive
O=S(=O)(c1cccs1)N1CCN(c2cc(N3CCOCC3)ncn2)CC1	none
C=CCSc1nc2c(c(=O)[nH]1)C(c1ccc(C)o1)C1=C(CCCC1=O)N2 (stereo not drawn)	GPR151 ag 6.3 | GPR151 confirm inactive | GPR119 ag inactive
CCC(C)NCCOCCOc1ccccc1 (stereo not drawn)	none
CCN1/C(=C/C=C/c2oc3ccc(Cl)cc3[n+]2CC)Oc2ccc(Cl)cc21	none
O=C(O)Cn1c2ccccc2c2ccccc21	none
CCOC(=O)C(C)(N)Cc1ccc(O)c(O)c1 (stereo not drawn)	none
O=C(Nc1ccc(Cl)cc1)c1cc(Cl)ccc1[N+](=O)[O-]	none
CCCC1=NN2C(=N)/C(=C/c3ccc(-c4ccc(C(=O)OCC)cc4)o3)C(=O)N=C2S1	GPR151 ag 5.2 | GPR151 confirm inactive | GPR119 ag inactive
O=C(Nc1ccc2c(c1)CCC2)c1ccc2c(=O)n(Cc3cccc(Br)c3)c(=S)[nH]c2c1	none
CC1Oc2ccc(F)cc2N(Cc2ccccc2)C1=O (stereo not drawn)	none
C[C@H](Nc1ccc(C(F)(F)F)cc1[N+](=O)[O-])C(=O)OCC(=O)NC1CCCC1	none
COc1ccc(CNC(=O)c2cc3c(=O)[nH]c4ccccc4c3n2C)c(OC)c1	GPR151 ag 6.4 | GPR151 confirm inactive | GPR119 ag inactive
CC(C(=O)Nc1cccc([N+](=O)[O-])c1)N1C(=O)C2C3C=CC(C4CC34)C2C1=O (stereo not drawn)	GPR151 ag 8.6 | GPR151 confirm inactive | GPR119 ag inactive
Cc1ncc(CN2CCCC(C(=O)Nc3cccc(-n4cccn4)c3)C2)s1 (stereo not drawn)	none
Cc1nc2sccn2c1-c1csc(Nc2ccccc2)n1	none
CS(=O)(=O)N(CC(=O)O)c1cc(C(F)(F)F)ccc1Cl	GPR151 ag 6.3 | GPR151 confirm inactive | GPR119 ag inactive
COc1ccc([N+](=O)[O-])cc1NC(C)C	GPR151 ag 5.0 | GPR151 confirm inactive | GPR119 ag inactive
O=C(NCc1ccccc1)C1CCN(c2ccc(Nc3ccc(-n4ccnc4)cc3)nn2)CC1	none
CN(Cc1ccccc1)C(=O)C1CCN(S(=O)(=O)c2ccc3c(c2)OCC(=O)N3)CC1	GPR151 ag 6.7 | GPR151 confirm inactive | GPR119 ag inactive
CCN(c1ccccc1)c1ncnc2c1cnn2C	GPR151 ag 5.0 | GPR151 confirm inactive | GPR119 ag inactive
Cc1ccc(OCCN2CCNCC2)c(Br)c1	none
COc1ccc(SCCC(=O)Nc2ccc3sc(C)nc3c2)cc1	GPR151 ag 6.2 | GPR151 confirm inactive | GPR119 ag inactive
CCCCN(CC)S(=O)(=O)c1ccc(C(=O)Nc2ccc3c4c(cccc24)C(=O)N3CC)cc1	GPR151 ag 9.7 | GPR151 confirm inactive | GPR119 ag inactive
S=c1[nH]nc(-c2ccccc2)n1/N=C/C=C/c1ccco1	none
O=C(Nc1ccc(Cl)cc1)C1CC(c2ccccc2O)=NO1 (stereo not drawn)	GPR151 ag 5.5 | GPR151 confirm inactive | GPR119 ag inactive
COCCCNC(=O)COc1ccc(C)c(C)c1	GPR151 ag 10 | GPR151 confirm inactive | GPR119 ag inactive
Cn1cnnc1SCC(=O)NC1=NN=C(c2ccccc2)CS1	none
CN(C)CCOc1ccccc1[N+](=O)[O-]	none
Cc1cc(C(C#N)c2ccc(Cl)cc2Cl)n2ncnc2n1 (stereo not drawn)	none
Cc1nc2c(C(=O)NC3CCCC(C)C3C)cnn2c(C)c1Cc1cccc(Cl)c1 (stereo not drawn)	GPR151 ag 6.5 | GPR151 confirm inactive | GPR119 ag inactive
O=C(CCC(=O)N1CCN(c2ccccc2)CC1)N1CCN(c2ccccc2)CC1	none
CCc1ccccc1NC(=O)CSC1=C(C#N)C(c2cccs2)C(C(=O)Nc2ccccc2C)=C(C)N1 (stereo not drawn)	none
O=C(Nc1ccc2ncccc2c1)c1ccco1	none
Cc1ccccc1N(CC(=O)N1CCOCC1)S(=O)(=O)c1ccc(Cl)cc1	GPR151 ag 14 | GPR151 confirm inactive | GPR119 ag inactive
O=C(C[n+]1ccccc1)Nc1ccccc1C(=O)O	GPR151 ag 7.5 | GPR151 confirm inactive | GPR119 ag inactive
O=C(N1CCCCCC1)N1CCN(C(=O)N2CCOCC2)CC1	GPR151 ag 5.8 | GPR151 confirm inactive | GPR119 ag inactive
CCOc1ccc2[nH]c(=O)c(CN(Cc3ccc(OC)cc3)C(=O)N(C)C)cc2c1	GPR151 ag 8.3 | GPR151 confirm inactive | GPR119 ag inactive
Cn1c(C(=O)Nc2ccc(Oc3ccccc3)cc2)cc2c(=O)n3ccccc3nc21	GPR151 ag 5.9 | GPR151 confirm inactive | GPR119 ag inactive
O=S(=O)(c1ccc(Cl)cc1)N1CCN(Cc2ccccc2C(F)(F)F)CC1	none
O=C(c1c(F)cccc1Cl)N(c1ccccc1)C1C=CS(=O)(=O)C1 (stereo not drawn)	none
CC1Oc2ccccc2OC1C(=O)NCC1CCC(c2nc3ccccc3[nH]2)CC1 (stereo not drawn)	none
CCN1CCCC1CNC(=O)c1c(O)c2c([nH]c1=O)CCCC2 (stereo not drawn)	GPR151 ag 6.8 | GPR151 confirm inactive | GPR119 ag inactive
c1nnn(CC2CCOCO2)n1 (stereo not drawn)	GPR151 ag 14.6 | GPR151 confirm inactive | GPR119 ag inactive
COc1ccc(CN2CCN(C(=O)c3c(OC)cccc3OC)CC2)c(OC)c1	none
O=C(O)c1ccc(Cn2c(SCc3cc(=O)n4cc(Br)ccc4n3)nc3ccsc3c2=O)cc1	GPR151 ag 7.3 | GPR151 confirm inactive | GPR119 ag inactive
O=P(CCO)(c1ccccc1)c1ccccc1	none
COc1ccc(NC(=S)NC(=O)c2ccccc2F)cc1OC	none
O=C(c1ccc(CSCc2c(F)cccc2Cl)o1)N1CCc2ccccc21	none

Screening results deposited in PubChem by The Scripps Research Institute Molecular Screening Center.
